p53 reactivator: restores transcriptional activity of mutant p53; H1299 p53-A138V BP100-luciferase reporter, luminescence, 24 h; Potency, µM (doses to about 92.2 µM), inactives show top-dose activity change, positive = activation, hits mostly activators; actives 0.063% (n = 320,000); further: potency means the concentration at half of the fitted maximal effect; % of control where 0% means no effect; nearly all actives have a fitted effect of over 45% in size
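H1299 (p53-null), stable ts p53-A138V + BP100-Luc; 1000 cells/well, Opti-MEM/10% FBS; cpd 4 pt, 1:5; 24 h, 37 deg C, 5% CO2; detection reagent 10 min RT; luminescence.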
BRCA1 expr up: BRCA1 expression activation. MCF7-BRCA1-FFLuc reporter, luminescence, 48 h; response scale: scaled: vehicle 0%, 10 µM genistein 100%. Potency, µM (top dose mostly 46.1 µM), without a hit: at the highest dose activation, hits mostly activators. actives 1.1% (n = 380,000); further: potency means the concentration at half of the fitted maximal effect; nearly all actives have a fitted effect of over 80% in size
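First, MCF7-BRCA1-FFLuc cells (2000/well) attach for 2 h; next, compounds are pin-added and incubated 48 h at 37 °C; finally, luciferase reagent is added and luminescence read after 15 min.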
TSHR antagonist: antagonists of human thyroid stimulating hormone receptor; P16473; TSHR-expressing cells, TSH-stimulated cAMP HTRF, 2 h; active compounds read low; activity change, negative = inhibition, % at 11.5 µM; actives 0.2% (n = 330,000);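 active means activity change below a set negative limit, meaning inhibition stronger than a set level, cut at about -70% in these data; inconclusive means activity change between two set negative limits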; further: on the % scale 0 is the no-effect control and ±100 the full control effect
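Competitive HTRF cAMP read-out (cryptate anti-cAMP antibody, cAMP-d2; 30 min, room temperature) in freshly harvested TSHR cells. Compounds added before TSH at EC80 (4nM final), followed by 2 hours' incubation at 37 deg C.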
TCR activator: activates T cell receptor signaling; 330,000 tested, under 10 active; primary human leukocytes, anti-CD3, IL-2 HTRF, 48 h; AID 504894; Potency, µM (doses to about 9.22 µM), without a hit: at the top dose activation of IL-2 secretion, most hits filed as activators; further: % of control where 0% means no effect
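Activity was scored as IL-2 release from primary human leukocytes given only a TCR signal (a-CD3 beads) plus compound for 48 hr. Detection used a two-antibody HTRF format read at 665nm.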
GLS inh: inhibitors of human glutaminase (GLS) | GLS enzymatic activity, qHTS titration | Potency, µM (doses to about 45.5 µM), for inactives: top-dose activity change, negative = inhibition, most hits filed as inhibitors | actives 0.21% (n = 410,000) | AID 624170; further: potency means the concentration at half of the fitted maximal effect; on the % scale 0 is the no-effect control and ±100 the full control effect
Target sequence (O94925 whole entry, looked up): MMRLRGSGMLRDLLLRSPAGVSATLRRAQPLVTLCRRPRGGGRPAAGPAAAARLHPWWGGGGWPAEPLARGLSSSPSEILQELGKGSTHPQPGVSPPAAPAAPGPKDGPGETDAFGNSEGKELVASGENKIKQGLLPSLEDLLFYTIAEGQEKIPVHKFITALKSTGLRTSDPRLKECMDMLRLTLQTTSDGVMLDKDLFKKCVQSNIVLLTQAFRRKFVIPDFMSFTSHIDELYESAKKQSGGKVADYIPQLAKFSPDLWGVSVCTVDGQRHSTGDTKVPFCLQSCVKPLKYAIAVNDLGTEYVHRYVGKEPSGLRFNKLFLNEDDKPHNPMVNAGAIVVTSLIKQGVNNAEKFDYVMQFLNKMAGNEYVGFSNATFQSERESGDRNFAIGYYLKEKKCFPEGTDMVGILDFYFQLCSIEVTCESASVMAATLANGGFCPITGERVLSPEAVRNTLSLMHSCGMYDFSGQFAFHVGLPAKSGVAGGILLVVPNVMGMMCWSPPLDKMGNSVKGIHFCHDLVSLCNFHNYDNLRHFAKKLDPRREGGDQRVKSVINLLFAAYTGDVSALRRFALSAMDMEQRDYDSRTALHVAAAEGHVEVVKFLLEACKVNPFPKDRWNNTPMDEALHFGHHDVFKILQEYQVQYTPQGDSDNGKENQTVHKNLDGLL
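Human kidney-isoform GLS in 45 mM KH2PO4 pH 8.2, 0.02% Tween-20, with compound, started with 1mM L-Glutamine (added stock). Glutamate oxidase/HRP/Amplex red coupled fluorescence read at start and after 30 min at RT.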
N370S GC mod: inhibits or activates N370S mutant glucocerebrosidase; N370S GC spleen homogenate, 4MU-glucoside fluorescence; Potency, µM (top dose mostly 59.4 µM), for inactives: at the top dose activity change, negative = inhibition, usual class: inhibitors; P04062; actives 0.092% (n = 330,000);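 further: potency means the concentration at half of the fitted maximal effect; 0% = full enzyme activity and -100% = no enzyme basal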
Starred values were filed as active, the others as inactive; ? = inconclusive; · = not tested or not shown; ! = not active in a repeat; [ ] = remark or other dose. Compounds with a hit are over-represented: about 1.4% of the library has one in this group of screens. Unless noted, the call rests on the fitted dose curve; in most records, active means well fitted curve in the direction sought with a large enough effect; inconclusive means small, poorly fitted or top-dose-only effect, or another doubt; inactive means no such curve, though single readings can be large; an effect the other way counts as inactive or inconclusive.

SMILES	p53 reactivator	BRCA1 expr up	TSHR antagonist	TCR activator	GLS inh	N370S GC mod
Cc1ccc(CSc2ncnc3c2cnn3-c2ccc(C)cc2)cc1	12%	4.5µM*	26	0%[46.1 µM]	-1%	0%
Cc1ccc(F)c(C2C3C=CCCC3(C)C(=O)N2Cc2ccccc2)c1 (stereo not drawn)	·	·	·	·	·	7%
C/C(=C\C(=O)c1ccc(Br)cc1)Nc1ccc(Cl)cc1	24%	2.8µM*	-12	-1%[46.1 µM]	-17%	-14%
CCCCCN=C(C)c1c(O)c2ccccc2oc1=O	?	11µM*	4	8%	3%	-3%
O=C(NC(=S)Nc1ccccc1Br)c1ccco1	?	13µM*	22	1%	-2%	1%
Cc1cccc(/C=C/C(=O)c2cc(Br)ccc(=O)c2O)c1	15%	-90%	-88*	16%	24%	-6%
O=[N+]([O-])c1ccccc1/C=C/c1ccnc2ccccc12	·	4%	·	·	·	·
CCOC(=O)Cn1cnc2c(sc3nc(C)cc(C)c32)c1=O	4%	69%	16	5%	-9%	1%
Nc1ccc(-c2nc3ccc(N)cc3[nH]2)cc1	11%	16%	-34	4%	27%	21%
O=C(NNC(=O)c1ccc2nc[nH]c2c1)c1ccccc1	6%	11%	-1	3%	8%	·
O=C(O)C1Nc2c(O)cc(Cl)c([N+](=O)[O-])c2C2C=CCC12 (stereo not drawn)	-5%	-27%	-6	11%	3.2µM*	-15%
CCOC(=S)NC(=O)c1sc2ccccc2c1Cl	15%	0%	38	-4%	12%	15%
CC(=O)OCC1OC(C#Cc2ccc(C)cc2C)C=CC1OC(C)=O (stereo not drawn)	·	·	·	·	·	3%[12.8 µM]
Cn1c(NCCCCO)nc2c1c(=O)n(Cc1ccc(Cl)cc1)c(=O)n2C	·	·	·	·	13µM*	·
c1ccc(OCc2nnc(-c3ccccc3)o2)cc1	4%	7.1µM*	-2	9%	2%	0%
COc1ccccc1Nc1ccc(N)cc1	0%	-29%	-7	-2%	11µM*	-17%
Cc1cccc(-c2c3c(=O)n(C)c(=O)n(C)c3cn2-c2cc(N)c(Cl)cc2Cl)c1	·	·	·	·	6%	·
O=C(CNS(=O)(=O)c1ccc([N+](=O)[O-])cc1)N/N=C/c1ccc(O)cc1O	12%	-87%	3	-16%	13µM*	-7%
COc1ccc(OCCSc2ncnc3nc[nH]c23)cc1	?	?	-9	-2%	-16%	3%
O=C1C[C@H](c2ccccc2Cl)N1S(=O)(=O)c1ccccc1[N+](=O)[O-]	·	·	·	·	·	3%
COc1ccc(NC(=O)NC(=O)c2ccccc2)cc1	?	1.1µM*	13	-1%	7%	0%
COc1ccc(NC(=O)c2cnn(-c3ccccc3)c2C)cc1OC	?	4µM*	-4	·	-2%	-2%
C/C(=N\NC(=O)c1ccco1)c1ccc(NC(=O)c2ccccc2)cc1	6%	86%	-29	11%	5%	-7%
CC(=O)Nc1nnc(COc2ccc(Cl)cc2)s1	5%	4.5µM*	14	8%	6%	-1%
NC(=O)c1cccnc1Nc1cccc([N+](=O)[O-])c1	10%	1.8µM*	-11	·	-6%	0%
SMILES	p53 reactivator	BRCA1 expr up	TSHR antagonist	TCR activator	GLS inh	N370S GC mod
Nc1nc(-c2ccc3c(c2)OCCO3)cs1	26%	81%	58	5%	17%	-27%
O=C1NCCN/C1=C\C(=O)c1cccc(Br)c1	3%	11µM*	-4	-7%	4%	-12%
CN1CCN(C(=O)c2cc(-c3ccccc3)on2)CC1	27%	7.9µM*	11	9%	5%	0%
COc1cc(/C=N/NC(=O)c2cccc(NC(=O)c3ccccc3)c2)ccc1O	4%	-29%	-38	3%	-2%	-18%
O=C(CN1C(=O)C2C3C=CC(C3)C2C1=O)Nc1ccc2c(c1)OCCO2 (stereo not drawn)	?	13µM*	0	7%	3%	2%
CC(=O)N1CCN(C(=O)CNC(=O)c2cccs2)CC1	8%	2%	11	2%	-4%	·
Nc1ncnc2c1nc(Sc1ccc(Cl)cc1)n2[C@H]1OC2COP(=O)(O)O[C@H]2[C@@H]1O (stereo partly drawn)	·	0%	·	·	·	·
CC(C)OC(=O)c1ccc(NC(=O)c2cncc(Br)c2)cc1	5%	43%	-14	1%	6%	5%
Cc1nn(-c2ccccc2)c(Cl)c1/C=C1\SC(=S)NC1=O	10%	-5%	-79*	1%	21%	-5%
Cc1cc(N2CCOCC2)nc2ccc(Cl)cc12	?	7.9µM*	28	4%	-29%	?
COc1ccc(-c2nc3c(C#N)c[nH]n3c2NC2CCCC2)cc1	·	·	·	·	13µM*	·
COc1cc2c(cc1NC(=O)C(F)(F)F)-c1ccc(NC(=O)C(F)(F)F)cc1C2	·	22%	·	3%	0%	·
CC(=O)Oc1cccc(Nc2ncnc3ccccc23)c1	·	5%	16	-1%	3%	-3%
O=C(Nc1cccc(O)c1)c1cc(-c2ccco2)on1	?	-10%	-6	2%	56%	10%
CCOc1ccc(N/C(C)=C\C(=O)c2ccc3c(c2)OCCO3)cc1	11%	13µM*	21	4%	-3%	7%
O=C1C(=Cc2ccccn2)CCc2ccccc21	·	3%	·	·	-2%	·
O=c1cc(-c2ccccc2)nc2nc(-c3ccccc3)[nH]n12	32µM*	0%	-12	-4%	10%	1%
Cc1cccc(NC(=S)NCCc2ccccc2)n1	-3%	-29%	-7	6%	-15%	17%
CC(C)CN(C)c1ccc(/C=C2\C=Cc3ccccc32)cc1	·	17%	·	·	·	·
Cc1ccc(S(=O)(=O)N2CCN(c3nc(-c4ncccn4)nc4ccccc34)CC2)cc1	·	10%	·	·	·	·
COc1ccc(OCc2ccc(/C=N\NC(=O)c3sccc3C)o2)cc1	10%	13µM*	0	-5%	-8%	-5%
COC(=O)c1c(-c2ccncc2)csc1NC(=O)c1ccoc1C	20%	4.5µM*	-5	·	3%	-1%
Cc1ccsc1/C=C(\CC(=O)O)c1nc2ccccc2o1	12%	7.9µM*	-8	0%	18%	-22%

Screening results: PubChem BioAssay, National Center for Advancing Translational Sciences (NCATS)
